Proteasome disasm: blocks ATP-dependent breakdown of the yeast 26S proteasome; anti-FLAG beads, GFP-proteasome disassembly, flow cytometry; inhibition of disassembly, % (no concentration beside the values); actives 0.2% (n = 24,000); AID 751;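 active = inhibition of disassembly above about 33%, limit read from the data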;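 also: higher percent means more bead fluorescence retained so stronger block of disassembly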
QS inhibitor: blocks AIP-induced quorum sensing reporter in S. aureus | S. aureus RN6390 RNAIII-GFP reporter, flow cytometry 3 h | inhibition, % at 2 µM | actives 0.3% (n = 24,000);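 active = share of bacteria positive for the green fluorescent reporter and its mean brightness both inhibited by 50% or more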
Of the large screens only hits and unclear results are named; the others gave an inactive call; ! = a repeat was not active. Shown are actives, neighbours in structure and some others; about 0.45% of the full set was active somewhere.

CC(C)OP(=O)(c1ccc(N(C)C)cc1)C(O)c1ccccc1F (stereo not given)	none
Cc1cc(C)cc(N(CC(=O)N2CCN(Cc3ccccc3)CC2)S(=O)(=O)c2c(C)noc2C)c1	none
N#Cc1cnc(SCC(=O)c2ccccc2)nc1N	none
CCCOc1ccc(/C=c2\sc3nc(-c4ccco4)nn3c2=O)cc1OCC	Proteasome disasm 124.8
CCCn1c(=NC(C)=O)c(C#N)cc2c(=O)n3cccc(C)c3nc21	Proteasome disasm 66.9
CCOC(=O)N1CCC(NC(=O)c2cccc3c2C(=O)N(c2ccc(OC)cc2)C3)CC1	none
CSc1nc2ccc3nc(NC(=O)c4cccs4)sc3c2s1	none
CCc1ccc(NC(=O)c2cc(C)on2)cc1	none
Cc1noc(/C=C/c2ccco2)c1S(=O)(=O)N1CCC(C(=O)N2CCc3ccccc3C2)CC1	Proteasome disasm 41.6
O=C(Cn1cnc2c(cnn2-c2ccc(Cl)cc2)c1=O)NCC1CCCO1 (stereo not given)	none
Cc1ccc(S(=O)(=O)Nc2cc(C(=O)NCCN(C)C)ccc2N2CCCCC2)cc1	none
Cc1noc(/C=C/c2ccco2)c1S(=O)(=O)N1CCC(C(=O)NCc2ccco2)CC1	none
Cc1nc2ccc3nc(NC(=O)c4ccc5c(c4)OCCO5)sc3c2s1	none
O=S(=O)(CCOc1ccccc1)c1nc2ccccc2[nH]1	none
CC(=O)Oc1cccc(/C=c2\sc3nc(-c4ccco4)nn3c2=O)c1	none
O=C(Nc1ccccc1C(F)(F)F)N1CCN(c2ccc3nnc(-c4ccc(F)cc4)n3n2)CC1	none
O=C(Nc1nc2c(s1)CCc1ccccc1-2)c1cccs1	QS inhibitor 79.2
Cc1ccc2nc(NC(=O)C3CCN(S(=O)(=O)c4cccc5nsnc45)CC3)sc2c1	none
Cc1cc(NC(=O)CC(C)(C)C)nc2c1c(=O)oc1ccccc12	QS inhibitor 72.2!
COc1ccc(CNC(=O)CS(=O)Cc2nc(-c3ccccc3C)oc2C)cc1 (stereo not given)	none
Cc1ccc(C)n1CCN1CCN(CC(=O)Nc2cc(C(F)(F)F)ccc2Cl)CC1	none
CC(C)CCOP(=O)(c1ccc(N(C)C)cc1)C(O)c1ccccc1F (stereo not given)	QS inhibitor 82.2
CCc1ccc(Nc2cc(=O)n(C3CCCCC3)c(=O)[nH]2)cc1	none
Fc1ccc(-c2nnc3ccc(N4CCc5ccccc5C4)nn23)cc1	QS inhibitor 69.1
CC[C@H]1OC(=O)C[C@@H](O)[C@H](C)[C@@H](O[C@@H]2O[C@H](C)C[C@H](N(C)C)[C@H]2O)[C@@H](CC=O)C[C@@H](C)C(=O)C=C[C@]2(C)O[C@H]2[C@@H]1C	QS inhibitor 51.2
COc1ccc2c(CC(=O)OCC(=O)Nc3sc4c(c3C#N)CCC(C)C4)coc2c1 (stereo not given)	none (no result: Proteasome disasm)
O=C(CCn1c(=S)[nH]c2cc3c(cc2c1=O)OCO3)N1CCN(C2CCCCC2)CC1	none
Cc1ccc2nc(NC(=O)C3CCCN(S(=O)(=O)c4cccc5nsnc45)C3)sc2c1 (stereo not given)	Proteasome disasm 151.1
CCc1nnc(NC(=O)C(C)N2C(=O)C3C4C=CC(C4)C3C2=O)s1 (stereo not given)	none
O=C(NCCC1=CCCCC1)C(=O)NCC(c1ccco1)N1CCN(c2ccccc2F)CC1 (stereo not given)	none (no result: Proteasome disasm)
N[C@@H](Cc1cc(I)c(Oc2ccc(O)c(I)c2)c(I)c1)C(=O)O	none
Cc1nc2c(ccc3nc(NC(=O)c4ccc5c(c4)OCCO5)sc32)s1	QS inhibitor 57.1
CC1CCCCN1CCNC(=O)c1cnn2ccccc12 (stereo not given)	none
COc1cccc(Cn2nnc(C(=O)NCc3ccccc3Cl)c2N)c1	none
O=C(CSc1ncnc2sc3c(c12)CCCCC3)NCc1ccco1	none
Cc1ccc(S(=O)(=O)Nc2cc(C(=O)NCCN3CCCC3)ccc2N2CCCCC2)cc1	Proteasome disasm 105.2
CCNC(=O)c1cc2c(=O)n3cccc(C)c3nc2n1C	none
O=C(CCN1CCN(CCC(=O)c2ccccc2)CC1)c1ccccc1	none
COc1ccc(C(=O)N2CCC(C(=O)Nc3ccc4c(c3)OCO4)CC2)cc1	none (no result: Proteasome disasm)
c1csc(CCNc2ncnc3sc4c(c23)CCC4)c1	QS inhibitor 66.8
O=C(NCCc1c[nH]c2ccccc12)C(=O)NCC(c1ccco1)N1CCN(c2ccccc2)CC1 (stereo not given)	none (no result: Proteasome disasm)
CCOC(=O)Cn1c(=O)oc2cc(S(=O)(=O)Nc3ccc(F)cc3)ccc21	none
CCC(=O)O[C@@H]1CC(=O)O[C@H](C)CC=CC=C[C@@H](O)[C@H](C)C[C@H](CC=O)[C@H](O[C@H]2O[C@H](C)[C@@H](O[C@H]3C[C@@](C)(O)[C@@H](OC(=O)CC)[C@H](C)O3)[C@H](N(C)C)[C@H]2O)[C@H]1OC	QS inhibitor 51.2
O=C(O)c1cccnc1SCc1ccccc1	none
Cc1ccc(NC(=O)c2cc(C)on2)cc1	QS inhibitor 76.1
O=C(CNS(=O)(=O)c1ccccc1)NCc1ccccn1	none
COc1ccccc1CNC(=O)CS(=O)Cc1nc(-c2ccccc2C)oc1C (stereo not given)	Proteasome disasm 165.5
CSCCC(C(=O)Nc1ccc2c(c1)OCO2)N1C(=O)c2ccccc2C1=O (stereo not given)	none
O=c1cc(Nc2ccc3c(c2)OCCO3)[nH]c(=O)n1C1CCCCC1	Proteasome disasm 107.9
N#Cc1cnc(SCCc2ccccc2)nc1N	Proteasome disasm 88.2
O=C1CC(=C2c3ccccc3-c3ccccc32)C(=O)N1CCN1CCN(c2cccc(Cl)c2)CC1	none (no result: Proteasome disasm)
CCCC(=O)Nc1cc(C)c2c(=O)oc3ccccc3c2n1	none
O=C(O)CCc1cc(I)c(Oc2ccc(O)c(I)c2)c(I)c1	QS inhibitor 87.6
CCOc1ccccc1NC(=O)c1ccc(F)c(S(=O)(=O)N2CCC3(CC2)OCCO3)c1	none

Bioassay records as filed in PubChem.
